Screening data from PubChem.
Hits are enriched below; roughly 3.3% of the tested compounds scored in any of these assays.
VACV Venus inh = vaccinia inhibition (Venus reporter); Potency, µM (titrated, usually from 36.5 µM), inactives show top-dose activity change, negative = inhibition, actives largely listed as inhibitors; actives 0.46% (n = 330,000); Vaccinia virus Venus reporter expression, fluorescence; calls by dose curve; tested in A549 cells; also: nearly all actives have a fitted effect of over 30% in size
Vaccinia mCherry = inhibitors of vaccinia virus infection (mCherry reporter signal); Vaccinia virus mCherry reporter infection, fluorescence; Potency, µM (doses to about 36.5 µM), for the others: top-dose activity change, negative = inhibition, usual class: inhibitors; actives 0.63% (n = 310,000); AID 720579; calls by dose curve; tested in A549 cells; also: nearly all actives have a fitted effect of over 35% in size
HCV inh = HCV inhibition; Huh7.5.1 HCVcc-Cre infection, luciferase reporter, 44 h; Potency, µM (highest dose often 41.8 µM), inactives show at the highest dose activity change, negative = inhibition, hits mostly inhibitors; actives 3.4% (n = 340,000); AID 651820; active = well fitted inhibition curve with a large enough effect; inconclusive = small, poorly fitted or top-dose-only effect, or another doubt; inactive = no such curve, though single readings can be large or run the other way
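Reporter virus HCVcc-Cre (~0.5 moi) infects cells exposed to compound; seeding density 1,000 cells/well with 4 h settling beforehand. Luminescence, 15 sec read, taken 44 h post-infection following a 15 min RT substrate incubation.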
Starred values were filed as active, the others as inactive; i = inactive; ? = inconclusive; . = no result shown; ! = not active in a repeat; [ ] = another dose, or the depositor's remark. % is scaled to controls: 0 for no effect and ±100 for the full control effect; potency is read from the fitted curve at half-maximal effect.

SMILES	VACV Venus inh	Vaccinia mCherry	HCV inh
COc1ccc(NC(=O)CC(C)n2nc(C)cc2C)cc1Cl (stereo not drawn)	-7%	-8%	.
Cc1cc(Br)ccc1NC(=O)CNC(=O)Cc1ccc(S(=O)(=O)N2CCOCC2)s1	-10%	-15%	-4%
O=C(CSc1n[nH]c(-c2ccccn2)n1)Nc1cccc(Cl)c1	-23%	?	10µM*
CCn1c(=O)c2cc(C(=O)NCCN(C)C)sc2c2ccccc21	?	i	10µM*
O=C(NCc1ccncc1)c1csc([C@@H]2O[C@H](CO)[C@@H](O)[C@H]2O)n1	16%	-2%	.
CC(C)C(=O)N1CCN(c2ccccc2NC(=O)c2ccc(C#N)cc2F)CC1	-2%	0%	6%
C=CCn1c(-c2cccs2)nc2nc3ccccc3nc21	6%	.	17%
CCN1C(=O)C2(C(C(=O)c3cc4ccccc4o3)=C(O)C(=O)N2CCCN2CCOCC2)c2ccccc21 (stereo not drawn)	-8%	-3%	12%
Cc1ccc(CN2C(=O)c3ccccc3CC2(C)C(=O)NC2CCCCC2)cc1 (stereo not drawn)	-9%	-5%	.
Cn1c(CN2CCCCC2)nc2cc(NS(=O)(=O)c3ccc(Cl)cc3)ccc21	-23%	-15%	-9%
CS(=O)(=O)N1CCC(Oc2ccccc2C(=O)N2CCC[C@H]2CO)CC1	-11%	i	9%
COCCN1CCCC(CNCc2cn(C)nc2-c2ccc(Oc3ccccc3)cc2)C1 (stereo not drawn)	.	.	14µM*
Cc1nc2ccc(NS(=O)(=O)c3ccc(F)c(C)c3)cc2[nH]1	.	.	7.1µM*
O=C(Nc1cnc2ccccc2c1)c1ccncc1	-19%	-2%	15%
Cc1c(C(=O)Nc2ccc3c(c2)OCCO3)sc2nc(-c3ccccc3)cn12	-28%	?	2.5µM*
CC1(C)CC(C(=O)N2CCOc3ccc(CN4CCC(Oc5cccnc5)CC4)cc3C2)CCO1 (stereo not drawn)	-17%	-1%	.
COc1cccc(C(NC(C)=O)c2ccc3cccnc3c2O)c1 (stereo not drawn)	?	?	4.5µM*
COc1cc(C2c3c([nH]c(=O)[nH]c3=O)Nc3ccc4ccccc4c32)cc(OC)c1OC (stereo not drawn)	-11%	-13%	17%
CCCCn1c(SCC(=O)Nc2cccc(OC)c2)nc2ccc(N3CCOCC3)cc2c1=O	.	.	8.9µM*!
CCC(=O)N1N=C(c2ccc(NS(=O)(=O)c3ccccc3)cc2)CC1c1ccco1 (stereo not drawn)	.	.	11µM*
Cc1cc(C)cc(-n2c(SCC(=O)N3CCC(C)CC3)nc3c([nH]c4ccccc43)c2=O)c1	-6%	-8%	.
Cc1ccc(C)c(OCCC(=O)OCC(=O)Nc2cccc(S(=O)(=O)N3CCCC3)c2)c1	-13%	-29%	22%
Cc1cc(C)n(CC(O)Cn2c3ccc(Cl)cc3c3cc(Cl)ccc32)c(=O)n1 (stereo not drawn)	-16%	-23%	?
O=C(Cn1cnc2ccccc21)N/N=C/c1cccc([N+](=O)[O-])c1	-4%	-1%	1%
C[C@]12c3[nH]c4ccccc4c3CCN1C(=O)C(CC(=O)NCCc1ccccn1)C[C@@H]2C(=O)N1CCOCC1 (stereo partly drawn)	-9%	i	-7%
SMILES	VACV Venus inh	Vaccinia mCherry	HCV inh
O=C(CCc1ccc(S(=O)(=O)N2CCOCC2)cc1)Nc1ccc(F)c(F)c1F	.	.	-5%
COc1ccc(Cl)cc1NC(=O)CSc1nc(Nc2ccccc2)nc(N2CCOCC2)n1	.	.	11µM*
CCc1ccc(NC(=O)COC(=O)c2ccccc2OCC(=O)N(C)C)cc1	-9%	-11%	.
Cc1cc(C2(c3ccc(O)c(C)c3)OC(=O)c3ccccc32)ccc1O	-6%	-24%	25%
Cc1cc2c(NC3CCCCC3)ncnc2s1	-22%	-7%	10µM*
Cc1ccc(S(=O)(=O)Nc2cccc(C(=O)NCCCN3CCOCC3)c2)cc1F	-18%	-13%	10%
CCOc1ccc(C(=O)Nc2ccc3nc(SCC(=O)N(C)c4ccccc4)sc3c2)cc1	-18%[7.34 µM]	-17%[7.34 µM]	.
Cc1ccc(S(=O)(=O)N2CCN(c3nc(-c4ccnnc4)nc4ccccc34)CC2)cc1	-12%	i	.
Cc1c(C(=O)NCc2ccco2)sc2nc(-c3ccccc3)cn12	?	-13%	10µM*
CCOc1cc(C2NC(=O)NC2=O)ccc1O (stereo not drawn)	-7%	-11%	0%
CCOc1ccc2[nH]c3c(NCCN(CC)CC)ncnc3c2c1	-21%	?	-2%
CC(=O)c1c(C)[nH]c(C(=O)C(C)Sc2nnc(NC3CC3)s2)c1C (stereo not drawn)	-20%	-14%	10µM*
O=C(CCS(=O)(=O)c1ccc(Cl)cc1)Nc1nnc(-c2ccco2)o1	?	10µM*	?
Cc1ccc(S(=O)(=O)c2nc(-c3ccco3)oc2SC(C)C)cc1	-5%	-22%	-22%
COc1ccc(-c2nc(CS(=O)CC(=O)NCCc3ccccc3)c(C)o2)cc1OC (stereo not drawn)	-8%	-3%	.
CCOc1ccc2c(c1)-c1c(ssc1=S)C(C)(C)N2C(=O)c1ccco1	-20%	?	10µM*
CCOC(=O)c1c(C)n(CCNC(C)=O)c2ccc(OC)cc12	-10%	-11%	-8%
COCCn1c(SCC(=O)N2CCC(C)CC2)nc2ccccc2c1=O	.	.	2%
COc1cccc(CC(=O)Nc2c(C(=O)N3CCN(c4ccccc4)CC3)oc3ccccc23)c1	-25%	-29%	.
CCc1ccc2n(-c3ccc(OC)cc3)c([S-])c(C(=O)Nc3cc(C)cc(C)c3)[n+]2c1	-2%	1%	-12%
Cc1cc(C(=O)CCl)c(C)n1CCc1ccccc1	9%	-14%	8.9µM*
CC(=O)/C=C/n1c(=S)oc2ccccc21	?	-28%	4.5µM*
CN(C(=O)COC(=O)c1nc(Cl)c(Cl)c(Cl)c1Cl)C1CCS(=O)(=O)C1 (stereo not drawn)	-22%	-18%	10µM*
O=C(NCc1ccc(F)cc1)C(c1ccccc1)c1ccccc1	.	.	-6%
OC(CNCCC1C=Nc2ccccc21)Cn1c2ccc(Cl)cc2c2cc(Cl)ccc21 (stereo not drawn)	?	20µM*	?
SMILES	VACV Venus inh	Vaccinia mCherry	HCV inh
CCOc1ccc(CSCCNC(=S)Nc2ccc(OC)cc2)cc1	.	.	10µM*
CC(C)=C(NC(=O)c1ccccc1)C(=O)NCCc1nc2ccccc2[nH]1	-9%	-23%	27%
CN(C)c1ccc(/C=C/c2ccc3ccccc3[n+]2[O-])cc1	i	-8%	.
CCOC(=O)c1ccccc1NC(=O)CSc1cn(CC(=O)N2CCCCCC2)c2ccccc12	-4%	-18%	.
COc1ccc(NC(=O)C(CC(C)C)NC(=O)C2CCCCC2)cc1 (stereo not drawn)	-8%	-7%	.
O=C(COc1ccc(Cl)cc1)Nc1nc(-c2cccs2)cs1	-21%	.	14%
O=C(COc1ccccc1Cl)NCC1(N2CCOCC2)CCCCC1	-21%	-24%	.
Cc1ccc(-c2noc(CCC(=O)NCCCN3CCN(c4cccc(Cl)c4)CC3)n2)cc1	?	.	11µM*
C[C@H]1CN([C@@H](C)CO)C(=O)CCCn2nncc2CO[C@@H]1CN(C)Cc1cccc(C(=O)O)c1	-1%	51%	.
CC(=O)Nc1ccc(-c2nnn(CC(=O)c3ccc(F)cc3)n2)cc1Cl	.	.	-1%
COc1ccc(OC)c(NC(=O)c2cccc(NC(=O)c3ccccc3)c2)c1	-24%	1%	10µM*
Cc1sc2nc(CN(Cc3cccs3)C(=O)NC3CCCCC3)[nH]c(=O)c2c1C	?	-28%	11µM*
Cc1cc2c(SCC(=O)NC3CCCCC3)ncnc2s1	-2%	-8%	4%
CC(C)Cn1c(N)c(C(=O)COC(=O)c2cccc(Cl)c2)c(=O)n(C)c1=O	-13%	-19%	2.2µM*
COc1ccccc1-c1nc(NCc2cnc(C)cn2)c2ccccc2n1	14%	8%	.
COc1ccc(NC(=O)CCc2ccccc2)cc1S(=O)(=O)N1CCCCC1	-14%	-24%	-13%
